Only some compounds are listed: those with a hit (about 3.9% of all), similar ones and a draw of the others.
aSyn 5UTR inh: MLPCN primary screen, SNCA 5' untranslated region. alpha-synuclein 5'UTR reporter, inhibitor activity. inhibition, % (tested at 7.5 µM). 300,000 tested, 0.82% active; in the data active = inhibition above about 60%;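 note: H4 neuroglioblastoma cells stably carrying SNCA 5'UTR luciferase fusion; 0% = DMSO wells and 100% = positive control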
HSP90 inh: HSP90 refolding inhibition in rabbit reticulocyte lysate; 290,000 tested, 0.91% active; inhibition, % at 5.6 µM; luciferase refolding luminescence, 3 h;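 active = inhibition above the screen-wide mean plus 3 SD, computed separately per campaign, cut at about 16% in these data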;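 note: 0% = DMSO wells and 100% = 60 µM geldanamycin wells; inhibitors lower the luminescence because luciferase stays unfolded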
TROY NFkB inh: inhibitors of TROY-dependent NF-kB signaling; 360,000 tested, 0.98% active; AID 1347056; inhibition, % at 10 µM; Q293 LMP1-TROYcd NF-kB luciferase reporter, 4 h;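 active = compounds whose plate-normalised and pattern-corrected inhibition of the luciferase reporter signal at the single screening dose is 50% or more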
HIF-2a inh: HIF-2a inhibition; 786-0 RCC cells HIF-2a reporter, luciferase luminescence, overnight; inhibition, % at 18.8 µM; 360,000 tested, 0.72% active;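 active = inhibition of the luminescence signal of 40% or more relative to plate controls, in a single-dose primary screen at 18.75 µM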
C8 TRAIL sens: sensitizes caspase-8 expressing cells to TRAIL. NB7+C8 cells + TRAIL, ATPlite viability luminescence. inhibition (viability loss, TRAIL sensitization), % at 10 µM. 360,000 tested, 1% active;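 active = compounds causing at least 50% loss of cell viability in the single-dose screen, relative to plate controls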
TWEAK Fn14 block: TWEAK-Fn14 signaling inhibition; AID 1159606; 360,000 tested, 2% active; TWEAK-stimulated Fn14 reporter cells, luciferase luminescence, 8 h; inhibition, % at 10 µM; in the data active = inhibition above about 50%
* marks the source's active call; other numbers are inactive results; · = not tested or not shown.

SMILES | aSyn 5UTR inh | HSP90 inh | TROY NFkB inh | HIF-2a inh | C8 TRAIL sens | TWEAK Fn14 block
S=c1[nH]nc(-c2ccncc2)n1/N=C/C(Cl)=C\c1ccccc1 | -220.7 | -2.9 | 21.8 | -133.7 | 9.4 | 80.9*
CNc1ncnc(Sc2nc(N)nc3nc[nH]c23)c1[N+](=O)[O-] | · | · | 1.9 | 9.1 | 73.8* | 26.6
Cc1ccc(C)c(S(=O)(=O)Nc2cc(SCC(=O)O)c(O)c3ccccc23)c1 | · | -2.9 | 59.2* | 65.5* | 43.4 | 94.4*
Cc1cc(N2CCN(Cc3cn(C)nc3-c3cccc(Cl)c3)CC2)cc(C)n1 | 71.6* | 2.7 | 24.9 | 17.5 | 4.0 | 8.4
C[C@H]1CN([C@@H](C)CO)S(=O)(=O)c2ccc(C#CC3(O)CCCC3)cc2O[C@@H]1CN(C)C(=O)Cc1cccnc1 | · | · | 9.7 | 8.4 | -7.2 | 3.2
Cc1ccc(-c2n[nH]c(=S)n2/N=C/c2ccncc2)cc1 | -16.0 | -3.2 | 26.9 | 16.6 | -2.3 | 71.9*
CN=c1scc(C)n1/N=C/c1ccc(O)cc1 | · | 4.6 | 58.5* | -220.0 | 38.8 | -7.1
CC(=O)c1ccc(NC(=S)Nc2cccc3ccccc23)cc1 | -47.0 | 9.1 | 72.4* | -23.2 | 1.2 | 33.1
Cc1ccc(NC(=O)CN2CCN(C(=O)c3ccco3)CC2)cc1 | -8.2 | 0.5 | -10.0 | 13.6 | -6.7 | -7.1
CC1(C)CN(C2CCCCC2)C(=O)[C@H]1CC(=O)Nc1ccc(Br)cc1 | · | · | 7.9 | 0.4 | 14.1 | -7.1
Cc1csc(NC(=O)C2CCCCC2C(=O)O)n1 (configuration not stated) | -6.7 | 0.3 | -2.1 | 9.0 | -1.4 | -10.2
COC1=CC(=O)C(O)=C(CCCCCCC/C=C/CCCCCCCC2=C(O)C(=O)C=C(OC)C2=O)C1=O | -17.9 | · | 61.5* | 15.1 | -4.4 | 85.0*
CC(=O)Nc1ccc(CN2C(=O)C(C)(C)ON=C2c2ccc(NC(C)=O)cc2)cc1 | · | · | 3.6 | -7.1 | -6.2 | -5.9
CCC(=O)Nc1ccc(NC(=O)c2oc3ccccc3c2C)cc1 | 51.4 | -2.3 | -51.7 | 62.0* | -0.6 | -7.5
NCCOc1ccc(C2CCCCC2)cc1 | 71.4* | 2.6 | 4.9 | -79.0 | -4.9 | 6.1
O=C(CCN1C(=O)c2ccccc2C1=O)NCc1ccncc1 | 12.2 | 10.0 | 8.2 | 6.0 | 0.3 | 10.8
Cc1ccccc1Nc1nc(N)nc(CSc2nc3ccccc3c(=O)n2C)n1 | -30.8 | -3.4 | 44.4 | 20.1 | 39.4 | 66.3*
CS(=O)(=O)c1ccccc1-c1nnc(NC(=O)c2ccc(S(=O)(=O)N3CCCC3)cc2)o1 | -10.0 | · | 70.5* | 17.6 | 1.8 | 4.0
O=C(Cc1cc(=O)[nH][nH]1)N/N=C/C=C/c1ccccc1 | -37.4 | 4.8 | 2.9 | -9.2 | -2.4 | 61.5*
Cc1noc(C)c1S(=O)(=O)NC(=O)C1(C)CCN1C(=O)c1ccccc1CCc1ccccc1 (configuration not stated) | · | · | 9.3 | 8.8 | -16.3 | 16.3
Clc1ccc(Nc2ncnc3ccc(Br)cc23)cc1 | -29.9 | -1.4 | 35.0 | 1.1 | -2.4 | 73.7*
O=S(Cc1ccc(Br)cc1)Cc1nnc(SCc2c(F)cccc2Cl)n1-c1ccccc1 (configuration not stated) | 27.6 | 3.2 | 22.4 | 20.0 | 15.5 | 48.5
C#CCN(C[C@@H]1[C@@H](OC(=O)NCc2ccc(OC)c(OC)c2)[C@@H](OC(=O)NCc2ccc(OC)c(OC)c2)Cn2c(=O)ccc(=O)n21)S(=O)(=O)c1ccc(C)cc1 | · | · | 10.1 | 33.2 | 12.9 | 7.2
CCN1CCN(Cc2ccc(NC(=O)c3ccc(C)c(NC(=O)c4ccno4)c3)cc2C(F)(F)F)CC1 | 67.1* | · | 4.2 | 12.1 | 22.7 | -53.4
COc1cccc(OC)c1C(=O)OCc1c(-c2ccccc2)ncc2ccccc12 | · | · | 5.5 | 9.3 | -15.9 | 4.7
SMILES | aSyn 5UTR inh | HSP90 inh | TROY NFkB inh | HIF-2a inh | C8 TRAIL sens | TWEAK Fn14 block
CC(C)/C=C(/C(=O)c1ccc(Cl)cc1Cl)n1cncn1 | -48.7 | -2.2 | 1.1 | 18.1 | 8.8 | 61.5*
Cc1cccc(NC(=O)c2ccc(Cl)c(S(=O)(=O)N3CCCC3)c2)n1 | -68.0 | 1.2 | -14.1 | -123.5 | 2.6 | -12.2
CCSc1nnc(-c2ccc(OC)cc2)o1 | -185.9 | 0.6 | -61.1 | -154.9 | 0.5 | -1.9
O=[N+]([O-])c1c(Nc2ccccn2)cc(Cl)c2nonc12 | 6.1 | 11.8 | -1.4 | 95.8* | 84.5* | 19.6
CCCCC(=O)NC(c1cccc([N+](=O)[O-])c1)c1ccc2cccnc2c1O (configuration not stated) | · | · | 13.1 | 8.9 | 9.8 | 13.3
COc1cccc(NC(=O)N2CCN(c3nc(-c4cccc(OC)c4)cs3)CC2)c1 | -9.1 | 2.2 | 36.7 | -28.9 | 8.0 | 67.0*
CCCCC[C@H](C)N1C[C@@H](COCc2ccccc2)Oc2cc(N3CCC[C@H]3C(N)=O)ccc2S1(=O)=O | · | · | -1.2 | -5.6 | 10.6 | -1.4
O=C1c2cccnc2-c2ncccc21 | -10.1 | 7.6 | -0.7 | 8.3 | -3.2 | 4.6
O=c1[nH]c(Nc2ccccn2)cc2ccccc12 | -112.3 | · | -15.4 | -246.6 | -6.2 | 13.5
O=c1c2c3c(sc2ncn1/N=C/c1ccc([N+](=O)[O-])o1)CCCC3 | -89.4 | -0.7 | 12.9 | 1.8 | 31.4 | 63.7*
Cc1cccc(OCC(=O)NC(=S)N2CCCc3ccccc32)c1 | -10.4 | 2.7 | 39.5 | -46.3 | -11.5 | 56.3*
CCOC(=O)C1(C)CCCN1C(=O)c1cccs1 (configuration not stated) | · | · | 9.6 | 3.7 | 5.7 | 26.7
CCOC(=O)c1ccc(NC(=O)c2c(NC(=O)CCC(=O)O)sc3c2CCCCC3)cc1 | -15.4 | -3.3 | 33.5 | 6.3 | -2.9 | 73.7*
COC(=O)[C@]12CCCCC=C1N(Cc1ccc3c(c1)OCO3)C(=O)[C@H](CC(=O)NCCC(C)C)C2 | · | · | · | 16.6 | 5.0 | ·
Cc1sc2ncnc(Nc3ccc(O)cc3)c2c1C | -5.4 | 0.6 | -6.7 | -17.2 | 14.9 | -6.1
COC(=O)[C@@]12C[C@@H](CC(=O)NCCCCc3ccccc3)C(=O)N(Cc3ccco3)C1=CCC(C)(C)C2 | · | · | · | 4.3 | 1.0 | ·
Cc1cc(C2=NNC(=NC3CC3)SC2)c(C)n1-c1c(C)n(C)n(-c2ccccc2)c1=O | -15.1 | 0.9 | -4.7 | 12.6 | -7.9 | 8.5
O=C1c2ccccc2C(=O)C1c1ccccn1 | -105.4 | -0.8 | -60.3 | -235.5 | 33.8 | 8.6
O=C(NCc1nnnn1-c1ccc(Cl)cc1)C(=O)c1c[nH]c2ccccc12 | · | · | 1.4 | 25.0 | -4.2 | 6.6
COc1ccc(C2=Nn3c(nnc3-c3ccccc3F)SC2)cc1OCC1CC1 | · | · | 51.4* | 6.0 | 3.6 | 12.8
Oc1c(C(c2ccccc2Cl)N2CCCC2)ccc2cccnc12 (configuration not stated) | 97.3* | 12.5 | -36.5 | -9.7 | 41.2 | -54.8
N#Cc1ccc(Cl)cc1NC(=O)CN1C(=O)C(=O)N(CCC2=CCCCC2)C1=O | · | · | 2.8 | 13.0 | -10.6 | -22.2
O=C(N/N=C/c1ccc[nH]1)c1ccccc1[N+](=O)[O-] | -9.1 | -3.4 | 0.4 | 12.1 | -5.8 | -6.8
CC(=O)c1c(C)[nH]c(C(=O)CSc2nnc(-c3ccco3)o2)c1C | -55.3 | 5.4 | 26.4 | 2.7 | 14.9 | 3.1
COc1ccc(S(=O)(=O)N2CCCCC2)cc1NC(=O)C1CC1(Cl)Cl (configuration not stated) | · | · | 8.4 | 10.2 | -7.4 | 0.6
COc1cccc(/C=N/NC(=O)C(C)n2nc(C)c([N+](=O)[O-])c2C)c1O (configuration not stated) | -0.3 | -5.3 | -57.7 | -25.4 | 54.9* | -10.0
